Experimental findings from paper PMC7862700, “An all-to-all approach to the identification of sequence-specific readers for epigenetic DNA modifications on cytosine” are described below.

What all share (assay): DAPPL (digital affinity profiling via proximity ligation, sequencing); 10 mM Tris-HCl pH 7.5, 50 mM NaCl, 1 mM DTT, 4% glycerol, room temperature, 30 min; GST-TFs on glutathione beads, 16-mer random dsDNA library, 0.1% formaldehyde crosslink after washing; high values mean tight binding
The target of assay [1] is T1, FEV (Homo sapiens, UniProt Q99581 1-238).
T1 sequence: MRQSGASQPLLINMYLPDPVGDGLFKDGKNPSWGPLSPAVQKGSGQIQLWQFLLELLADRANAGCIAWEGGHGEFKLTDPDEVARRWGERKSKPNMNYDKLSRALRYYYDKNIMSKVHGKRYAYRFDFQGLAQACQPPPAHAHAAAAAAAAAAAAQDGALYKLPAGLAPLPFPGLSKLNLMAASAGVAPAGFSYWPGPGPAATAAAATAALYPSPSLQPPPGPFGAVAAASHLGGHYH
Particulars: protein: recombinant; tags: N-terminal GST; dsDNA, one strand shown. In a few lines:
(§1)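 Yeast served to express human transcription factors as GST fusions, which were then captured on glutathione beads and labelled with DNA barcodes. Pooled with a tag-only sample, they were incubated with 200 nmole of a 16-mer random double-stranded DNA library for 30 min at room temperature in Tris/NaCl/DTT/glycerol buffer, washed, crosslinked with 0.1% formaldehyde, ligated by proximity, amplified by PCR and sequenced. Dividing each hexamer's read frequency for a factor by its frequency for the tag-only sample gives the binding signal.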

For assay [2], the target named is ETV5 (Homo sapiens, UniProt P41161 1-510). Particulars: protein: recombinant; tags: N-terminal GST; dsDNA, one strand shown. In a few lines:
as §1

Assay [3] addresses HSF1 (Homo sapiens, UniProt Q00613 1-529). Particulars: protein: recombinant; tags: N-terminal GST; chain copies: 3; dsDNA, one strand shown. In a few lines: as §1
Assay [4] addresses T2, SPIC (Homo sapiens, UniProt Q8N5J4 1-248).
T2 sequence: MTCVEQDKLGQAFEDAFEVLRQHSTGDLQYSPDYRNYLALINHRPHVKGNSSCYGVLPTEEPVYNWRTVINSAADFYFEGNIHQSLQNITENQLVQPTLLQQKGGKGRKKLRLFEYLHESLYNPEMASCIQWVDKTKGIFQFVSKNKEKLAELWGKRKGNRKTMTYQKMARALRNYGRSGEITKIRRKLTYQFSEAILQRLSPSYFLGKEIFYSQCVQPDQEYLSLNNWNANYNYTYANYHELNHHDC
Particulars: protein: recombinant; tags: N-terminal GST; dsDNA, one strand shown. The procedure, abridged: as §1

In assay [5] the target is ELF4 (Homo sapiens, UniProt Q99607 1-663). Particulars: protein: recombinant; tags: N-terminal GST; dsDNA, one strand shown. The procedure, abridged: as §1
Chain of ELF4 (Q99607 whole entry): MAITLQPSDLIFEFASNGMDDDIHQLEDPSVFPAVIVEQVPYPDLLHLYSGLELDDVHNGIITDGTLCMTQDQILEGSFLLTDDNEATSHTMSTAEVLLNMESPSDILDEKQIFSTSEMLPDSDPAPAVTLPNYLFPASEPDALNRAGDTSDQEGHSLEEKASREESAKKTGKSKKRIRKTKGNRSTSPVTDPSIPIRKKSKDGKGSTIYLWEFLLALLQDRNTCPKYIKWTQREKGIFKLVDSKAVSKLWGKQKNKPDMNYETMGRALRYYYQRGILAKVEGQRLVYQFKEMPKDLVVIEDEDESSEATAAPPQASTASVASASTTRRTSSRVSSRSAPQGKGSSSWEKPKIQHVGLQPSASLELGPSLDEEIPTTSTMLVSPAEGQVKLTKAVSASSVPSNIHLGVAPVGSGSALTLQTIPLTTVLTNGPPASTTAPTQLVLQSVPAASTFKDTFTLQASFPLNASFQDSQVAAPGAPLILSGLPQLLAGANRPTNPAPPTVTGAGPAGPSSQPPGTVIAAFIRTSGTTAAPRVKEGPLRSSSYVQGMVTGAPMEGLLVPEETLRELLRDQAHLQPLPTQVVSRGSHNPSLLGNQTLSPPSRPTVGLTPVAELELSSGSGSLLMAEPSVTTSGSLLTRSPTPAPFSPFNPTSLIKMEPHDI
The target of assay [6] is T3, ELK4 (Homo sapiens, UniProt P28324-2 1-405).
T3 sequence: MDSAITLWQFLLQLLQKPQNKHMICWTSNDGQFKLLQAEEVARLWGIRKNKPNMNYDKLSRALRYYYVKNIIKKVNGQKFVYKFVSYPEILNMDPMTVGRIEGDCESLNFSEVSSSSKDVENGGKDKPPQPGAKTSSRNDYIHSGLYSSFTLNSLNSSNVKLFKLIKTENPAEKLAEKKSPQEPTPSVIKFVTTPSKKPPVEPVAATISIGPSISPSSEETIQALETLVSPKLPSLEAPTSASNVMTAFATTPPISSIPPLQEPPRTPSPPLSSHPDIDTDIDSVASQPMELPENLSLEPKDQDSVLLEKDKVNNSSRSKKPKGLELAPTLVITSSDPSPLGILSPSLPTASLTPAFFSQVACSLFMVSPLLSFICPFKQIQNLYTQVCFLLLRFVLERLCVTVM
Particulars: protein: recombinant; tags: N-terminal GST; dsDNA, one strand shown. The procedure, abridged: as §1

In assay [7] the target is T4, ETV2 (Homo sapiens, UniProt O00321 1-342).
T4 sequence: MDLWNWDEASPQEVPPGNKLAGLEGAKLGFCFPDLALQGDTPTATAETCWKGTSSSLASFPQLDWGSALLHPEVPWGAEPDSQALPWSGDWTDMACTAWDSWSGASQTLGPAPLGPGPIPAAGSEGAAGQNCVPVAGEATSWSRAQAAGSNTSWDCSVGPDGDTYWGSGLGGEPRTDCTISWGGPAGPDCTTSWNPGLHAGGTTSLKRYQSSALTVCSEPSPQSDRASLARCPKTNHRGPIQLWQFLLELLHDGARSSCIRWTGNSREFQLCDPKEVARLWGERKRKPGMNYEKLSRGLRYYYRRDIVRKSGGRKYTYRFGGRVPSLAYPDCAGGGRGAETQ
Particulars: protein: recombinant; tags: N-terminal GST; dsDNA, one strand shown. In a few lines: as §1

The target of assay [8] is T5, ELF3 (Homo sapiens, UniProt P78545 1-371).
T5 sequence: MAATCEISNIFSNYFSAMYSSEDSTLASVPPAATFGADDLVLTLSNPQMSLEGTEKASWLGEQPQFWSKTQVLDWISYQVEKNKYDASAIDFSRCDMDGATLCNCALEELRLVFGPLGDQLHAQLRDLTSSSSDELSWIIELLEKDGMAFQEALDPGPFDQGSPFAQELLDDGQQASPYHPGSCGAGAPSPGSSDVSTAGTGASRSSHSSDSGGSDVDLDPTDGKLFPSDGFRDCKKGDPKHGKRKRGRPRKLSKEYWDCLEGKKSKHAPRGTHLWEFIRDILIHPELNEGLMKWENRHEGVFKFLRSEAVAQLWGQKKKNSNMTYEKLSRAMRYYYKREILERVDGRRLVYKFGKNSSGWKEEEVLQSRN
Particulars: protein: recombinant; tags: N-terminal GST; dsDNA, one strand shown. The procedure, abridged:
as §1

Assay [9] addresses CRX (Homo sapiens, UniProt O43186 1-299). Particulars: protein: recombinant; tags: N-terminal GST; dsDNA, one strand shown. In a few lines:
as §1

Assay [10] deals with ETV1 (Homo sapiens, UniProt P50549 1-477). Particulars: protein: recombinant; tags: N-terminal GST; dsDNA, one strand shown. In a few lines:
as §1

The target of assay [11] is T6, ERF (Homo sapiens, UniProt P50548 1-548).
T6 sequence: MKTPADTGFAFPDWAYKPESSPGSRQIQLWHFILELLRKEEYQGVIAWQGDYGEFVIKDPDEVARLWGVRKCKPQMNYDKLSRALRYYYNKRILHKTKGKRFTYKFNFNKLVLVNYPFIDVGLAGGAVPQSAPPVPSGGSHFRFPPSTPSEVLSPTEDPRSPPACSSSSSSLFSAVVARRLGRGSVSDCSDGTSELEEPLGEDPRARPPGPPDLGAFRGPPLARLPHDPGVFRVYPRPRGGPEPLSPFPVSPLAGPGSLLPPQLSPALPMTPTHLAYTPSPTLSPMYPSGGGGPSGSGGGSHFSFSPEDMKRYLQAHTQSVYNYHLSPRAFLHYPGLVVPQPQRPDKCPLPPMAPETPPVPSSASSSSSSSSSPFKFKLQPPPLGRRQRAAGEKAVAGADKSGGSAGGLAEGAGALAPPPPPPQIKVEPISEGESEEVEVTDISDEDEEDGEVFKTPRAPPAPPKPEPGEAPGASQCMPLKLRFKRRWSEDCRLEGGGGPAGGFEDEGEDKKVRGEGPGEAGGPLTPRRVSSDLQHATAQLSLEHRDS
Particulars: protein: recombinant; tags: N-terminal GST; dsDNA, one strand shown. The procedure, abridged: as §1

For assay [12], the target named is T7, ETV3L (Homo sapiens, UniProt Q6ZN32 1-361).
T7 sequence: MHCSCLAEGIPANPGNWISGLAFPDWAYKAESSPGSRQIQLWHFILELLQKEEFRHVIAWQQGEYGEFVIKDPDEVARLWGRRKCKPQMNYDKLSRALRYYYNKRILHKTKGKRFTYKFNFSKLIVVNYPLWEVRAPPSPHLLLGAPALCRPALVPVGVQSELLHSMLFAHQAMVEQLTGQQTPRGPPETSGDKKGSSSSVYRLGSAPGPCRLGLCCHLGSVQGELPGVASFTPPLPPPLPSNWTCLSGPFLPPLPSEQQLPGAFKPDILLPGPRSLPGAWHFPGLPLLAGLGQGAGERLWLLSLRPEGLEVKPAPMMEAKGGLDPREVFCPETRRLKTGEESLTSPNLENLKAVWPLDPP
Particulars: protein: recombinant; tags: N-terminal GST; dsDNA, one strand shown. In a few lines: as §1

The target of assay [13] is T8, ETS2 (Homo sapiens, UniProt P15036 1-469).
T8 sequence: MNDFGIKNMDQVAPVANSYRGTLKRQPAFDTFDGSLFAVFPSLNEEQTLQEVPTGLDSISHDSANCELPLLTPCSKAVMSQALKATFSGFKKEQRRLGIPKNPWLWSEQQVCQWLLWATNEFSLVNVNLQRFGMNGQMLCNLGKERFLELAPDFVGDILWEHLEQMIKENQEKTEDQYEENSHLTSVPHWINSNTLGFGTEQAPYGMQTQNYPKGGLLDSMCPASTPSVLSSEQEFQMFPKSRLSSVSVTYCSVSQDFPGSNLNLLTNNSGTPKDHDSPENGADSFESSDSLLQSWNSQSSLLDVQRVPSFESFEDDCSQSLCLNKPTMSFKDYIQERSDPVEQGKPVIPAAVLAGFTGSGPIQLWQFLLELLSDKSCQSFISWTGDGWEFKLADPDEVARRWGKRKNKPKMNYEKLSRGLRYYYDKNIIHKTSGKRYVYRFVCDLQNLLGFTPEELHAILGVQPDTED
Particulars: protein: recombinant; tags: N-terminal GST; dsDNA, one strand shown. In a few lines: as §1

The target of assay [14] is T9, SPDEF (Homo sapiens, UniProt O95238 1-335).
T9 sequence: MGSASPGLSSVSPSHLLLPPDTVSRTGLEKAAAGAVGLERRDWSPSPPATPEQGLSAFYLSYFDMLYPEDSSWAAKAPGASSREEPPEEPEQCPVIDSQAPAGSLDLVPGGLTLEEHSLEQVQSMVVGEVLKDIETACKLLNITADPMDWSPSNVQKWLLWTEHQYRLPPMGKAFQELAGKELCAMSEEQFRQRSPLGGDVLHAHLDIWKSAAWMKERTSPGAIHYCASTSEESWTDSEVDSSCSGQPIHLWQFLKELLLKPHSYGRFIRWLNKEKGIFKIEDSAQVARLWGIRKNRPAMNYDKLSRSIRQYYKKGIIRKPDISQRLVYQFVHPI
Particulars: protein: recombinant; tags: N-terminal GST; dsDNA, one strand shown. The procedure, abridged: as §1

Assay [15] has as its target T10, ETV7 (Homo sapiens, UniProt Q9Y603 1-341).
T10 sequence: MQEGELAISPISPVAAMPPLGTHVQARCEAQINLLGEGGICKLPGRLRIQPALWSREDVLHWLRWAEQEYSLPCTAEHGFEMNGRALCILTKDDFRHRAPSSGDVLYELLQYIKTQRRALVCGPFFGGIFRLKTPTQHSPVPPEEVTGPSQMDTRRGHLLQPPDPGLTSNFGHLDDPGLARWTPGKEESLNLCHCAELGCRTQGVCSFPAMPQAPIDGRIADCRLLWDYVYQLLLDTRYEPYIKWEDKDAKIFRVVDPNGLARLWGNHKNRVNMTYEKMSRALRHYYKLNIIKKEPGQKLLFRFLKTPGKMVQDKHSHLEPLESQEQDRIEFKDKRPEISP
Particulars: protein: recombinant; tags: N-terminal GST; dsDNA, one strand shown. In a few lines: as §1

Assay [16] concerns the target T11, ELF5 (Homo sapiens, UniProt Q9UKW6-2 1-255).
T11 sequence: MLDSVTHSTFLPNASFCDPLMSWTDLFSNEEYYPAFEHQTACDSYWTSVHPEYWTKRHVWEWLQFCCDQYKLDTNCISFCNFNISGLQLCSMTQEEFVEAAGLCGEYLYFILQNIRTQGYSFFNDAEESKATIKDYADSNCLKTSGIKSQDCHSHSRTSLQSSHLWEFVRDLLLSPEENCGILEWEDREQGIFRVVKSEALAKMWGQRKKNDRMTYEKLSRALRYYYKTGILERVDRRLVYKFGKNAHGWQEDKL
Particulars: protein: recombinant; tags: N-terminal GST; dsDNA, one strand shown. The procedure, abridged:
as §1

In assay [17] the target is T12, ETV3 (Homo sapiens, UniProt P41162-2 1-143).
T12 sequence: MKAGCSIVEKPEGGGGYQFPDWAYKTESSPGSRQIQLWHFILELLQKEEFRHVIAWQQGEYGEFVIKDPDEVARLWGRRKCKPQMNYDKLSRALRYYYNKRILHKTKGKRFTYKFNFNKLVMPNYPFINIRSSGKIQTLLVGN
Particulars: protein: recombinant; tags: N-terminal GST; dsDNA, one strand shown. The procedure, abridged:
as §1

The target in assay [18] is ETV6 (Homo sapiens, UniProt P41212 1-452). Particulars: protein: recombinant; tags: N-terminal GST; dsDNA, one strand shown. The procedure, abridged:
as §1

Chain of ETV6 (P41212 whole entry): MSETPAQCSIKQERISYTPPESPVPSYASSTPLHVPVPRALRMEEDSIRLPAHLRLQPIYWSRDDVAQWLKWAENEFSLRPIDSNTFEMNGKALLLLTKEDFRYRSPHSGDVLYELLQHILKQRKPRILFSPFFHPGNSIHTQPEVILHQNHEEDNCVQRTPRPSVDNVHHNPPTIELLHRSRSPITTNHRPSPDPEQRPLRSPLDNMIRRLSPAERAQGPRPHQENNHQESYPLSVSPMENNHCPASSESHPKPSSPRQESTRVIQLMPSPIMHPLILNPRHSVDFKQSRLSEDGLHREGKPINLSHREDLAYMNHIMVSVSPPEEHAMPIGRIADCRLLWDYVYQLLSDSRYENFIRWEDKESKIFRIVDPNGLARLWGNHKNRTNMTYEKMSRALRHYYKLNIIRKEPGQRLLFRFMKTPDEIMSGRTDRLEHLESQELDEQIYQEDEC
Chain of ETV5 (P41161 whole entry): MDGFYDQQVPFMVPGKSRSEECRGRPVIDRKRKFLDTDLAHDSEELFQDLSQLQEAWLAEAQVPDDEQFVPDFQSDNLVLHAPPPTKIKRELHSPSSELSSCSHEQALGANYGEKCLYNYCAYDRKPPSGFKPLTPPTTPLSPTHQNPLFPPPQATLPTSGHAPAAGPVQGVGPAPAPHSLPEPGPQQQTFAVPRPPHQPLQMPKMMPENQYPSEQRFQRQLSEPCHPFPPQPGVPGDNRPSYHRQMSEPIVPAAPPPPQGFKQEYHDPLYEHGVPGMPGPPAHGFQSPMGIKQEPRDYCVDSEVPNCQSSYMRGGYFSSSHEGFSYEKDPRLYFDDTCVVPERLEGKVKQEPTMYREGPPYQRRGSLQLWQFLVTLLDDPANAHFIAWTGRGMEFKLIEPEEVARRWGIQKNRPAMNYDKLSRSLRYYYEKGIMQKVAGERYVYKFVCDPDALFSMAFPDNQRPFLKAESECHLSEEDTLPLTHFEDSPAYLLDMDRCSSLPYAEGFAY
Chain of CRX (O43186 whole entry): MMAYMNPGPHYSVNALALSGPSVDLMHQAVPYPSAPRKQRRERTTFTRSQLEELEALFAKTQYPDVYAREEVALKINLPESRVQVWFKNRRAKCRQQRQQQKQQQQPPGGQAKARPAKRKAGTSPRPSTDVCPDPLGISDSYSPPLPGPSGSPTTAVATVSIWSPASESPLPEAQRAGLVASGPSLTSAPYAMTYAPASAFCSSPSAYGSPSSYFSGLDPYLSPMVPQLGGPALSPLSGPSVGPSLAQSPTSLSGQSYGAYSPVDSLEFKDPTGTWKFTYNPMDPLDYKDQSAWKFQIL
Chain of ETV1 (P50549 whole entry): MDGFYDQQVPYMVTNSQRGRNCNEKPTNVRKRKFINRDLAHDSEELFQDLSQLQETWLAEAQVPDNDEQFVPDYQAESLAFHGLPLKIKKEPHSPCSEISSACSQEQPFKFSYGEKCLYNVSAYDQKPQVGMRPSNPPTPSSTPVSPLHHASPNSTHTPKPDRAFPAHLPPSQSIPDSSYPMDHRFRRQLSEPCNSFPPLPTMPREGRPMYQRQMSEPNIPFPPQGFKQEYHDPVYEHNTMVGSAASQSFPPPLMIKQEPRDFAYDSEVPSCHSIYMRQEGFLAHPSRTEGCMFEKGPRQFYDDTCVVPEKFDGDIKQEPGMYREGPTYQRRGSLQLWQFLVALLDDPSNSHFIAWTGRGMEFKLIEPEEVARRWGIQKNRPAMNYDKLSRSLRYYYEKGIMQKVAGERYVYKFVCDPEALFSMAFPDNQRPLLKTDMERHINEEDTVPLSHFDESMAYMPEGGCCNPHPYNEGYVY
Chain of HSF1 (Q00613 whole entry): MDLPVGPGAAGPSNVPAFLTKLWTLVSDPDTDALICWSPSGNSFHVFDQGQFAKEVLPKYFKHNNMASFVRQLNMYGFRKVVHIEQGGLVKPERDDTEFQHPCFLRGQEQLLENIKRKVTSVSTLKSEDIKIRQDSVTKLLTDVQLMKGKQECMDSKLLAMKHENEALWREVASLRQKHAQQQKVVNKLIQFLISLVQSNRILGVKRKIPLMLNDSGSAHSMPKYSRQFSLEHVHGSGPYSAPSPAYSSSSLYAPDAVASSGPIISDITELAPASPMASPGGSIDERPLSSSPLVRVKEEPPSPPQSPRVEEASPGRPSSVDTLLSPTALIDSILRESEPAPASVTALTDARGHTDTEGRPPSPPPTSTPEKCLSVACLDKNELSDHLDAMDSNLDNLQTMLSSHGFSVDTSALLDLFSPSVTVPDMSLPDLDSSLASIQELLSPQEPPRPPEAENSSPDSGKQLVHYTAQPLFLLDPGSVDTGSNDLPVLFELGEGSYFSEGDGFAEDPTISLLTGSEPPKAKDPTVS

In the case of CCCTTC, the binding signal was 1.47 fold enrichment (6-mer frequency, TF over GST control) in assay [1]; 1.54 fold enrichment (6-mer frequency, TF over GST control) in assay [2]; 1.35 fold enrichment (6-mer frequency, TF over GST control) in assay [3]; 1.19 fold enrichment (6-mer frequency, TF over GST control) in [4]; 1.49 fold enrichment (6-mer frequency, TF over GST control) in assay [5]; 1.35 fold enrichment (6-mer frequency, TF over GST control) in assay [6]. Further, the binding signal in assay [7] is 1.33 fold enrichment (6-mer frequency, TF over GST control); in [8] it was 1.46 fold enrichment (6-mer frequency, TF over GST control); in assay [9], 1.05 fold enrichment (6-mer frequency, TF over GST control); in [10], 1.51 fold enrichment (6-mer frequency, TF over GST control); in [11] it was 1.25 fold enrichment (6-mer frequency, TF over GST control); in assay [12] it was 1.44 fold enrichment (6-mer frequency, TF over GST control). Further, the binding signal in assay [13] is 1.37 fold enrichment (6-mer frequency, TF over GST control); in assay [14], 1.38 fold enrichment (6-mer frequency, TF over GST control); in assay [15], 1.43 fold enrichment (6-mer frequency, TF over GST control); in assay [16], 1.62 fold enrichment (6-mer frequency, TF over GST control); in [17] it was 1.34 fold enrichment (6-mer frequency, TF over GST control); in [18] it was 1.5 fold enrichment (6-mer frequency, TF over GST control).
